Screens (PubChem)
SW480 rereplic: DNA re-replication induction in SW480 cells; Potency, µM (highest dose often 46.1 µM), for inactives: top-dose re-replication activation, actives largely listed as activators; SW480 DNA re-replication, Hoechst DNA content imaging, 48 h; 340,000 tested, 1.8% active; note: % of control where 0% means no effect; nearly all actives have a fitted effect of over 55% in size
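DNA re-replication was detected as more nuclei of elevated Hoechst intensity after 48 hr exposure to compound (23 nL pinned per well of 250 cells).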
HT1080-NT tox: kills 2HG-producing HT-1080-NT fibrosarcoma cells | HT-1080-NT fibrosarcoma viability, CellTiter-Glo ATP luminescence, 48 h | Potency, µM (doses to about 46.1 µM), for inactives: top-dose activity, negative = less viability, most hits filed as cytotoxic | 360,000 tested, 1.6% active;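 note: NT is the 2HG producing partner of a matched IDH1 knockdown line; 0% = DMSO-treated cells and -100% = media-only wells without cells; nearly all actives have a fitted effect of over 55% in size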
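Read-out is CellTiter-Glo luminescence after 10 minutes at room temperature, following 48 hours' compound treatment of HT-1080-NT cells (750 cells/well, RPMI, 5% FBS, 37 degrees C).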
HT1080 IDH1KD tx: HT-1080 IDH1 knockdown cell toxicity (counter line) | Potency, µM (titrated, usually from 46.1 µM), inactives show top-dose activity, negative = toxicity, actives largely listed as cytotoxic | 360,000 tested, 2% active | HT-1080 IDH1 knockdown viability, ATP luminescence, 48 h;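 note: 0% = DMSO wells and -100% = cell-free medium wells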
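IDH1KD HT-1080 cells, 750/well, RPMI + 5% FBS; compound pinned after 2 h settling; 48 h, 37 °C; CellTiter-Glo luminescence; % activity normalised to DMSO and no-cell wells; curves fitted, classed by r2 and efficacy.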
KB-V1 cytotox: kills drug-selected multidrug resistant KB-V1 cells. KB-V1 MDR cells viability, CellTiter-Glo, 72 h. Potency, µM (titrated, usually from 46.1 µM), hits mostly cytotoxic. 400,000 tested, 3.4% active. AID 1347076; note: % is set by controls: 0 for no effect and ±100 for the full control effect; nearly all actives have a fitted effect of over 60% in size
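KB-V1, DMEM (no phenol red) + 10% FBS; cpd pin-transferred, titration series; 72 h, 37 degrees C; CellTiter-Glo, luminescence. Data normalized, curve-fit.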
KB-3-1 cytotox: KB-3-1 parental cell cytotoxicity. KB-3-1 viability, CellTiter-Glo ATP luminescence, 72 h. Potency, µM (titrated, usually from 46.1 µM), most hits filed as cytotoxic. 400,000 tested, 1.4% active; note: % is set by controls: 0 for no effect and ±100 for the full control effect; nearly all actives have a fitted effect of over 60% in size
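Cells are dispensed, compounds pinned in, plates held at 37 °C for 72 h, then CellTiter-Glo is added and luminescence read after 10 minutes. Cell line: parental KB-3-1 in phenol-red-free DMEM, 10% FBS.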
MCF10A rereplic: DNA re-replication induction in MCF 10a cells; MCF 10A DNA re-replication, Hoechst nuclear intensity, 48 h; Potency, µM (doses to about 46.1 µM), for inactives: at the highest dose activity, positive = re-replication, hits mostly activators; AID 624296; 350,000 tested, 2.9% active; note: % of control where 0% means no effect; nearly all actives have a fitted effect of over 50% in size
Numbers without * were called inactive; i = inactive; ? = inconclusive; / = not tested or not shown; [ ] = another dose, or the depositor's remark. Compounds with a hit are over-represented: about 7.9% of the library has one in this group of screens. Calls come from the whole dose curve; as a rule, active = well fitted curve in the direction sought with a large enough effect; inconclusive = small, poorly fitted or top-dose-only effect, or another doubt; inactive = no such curve, though single readings can be large; an effect the other way counts as inactive or inconclusive. Potency is the fitted concentration of half-maximal effect.

SMILES | SW480 rereplic | HT1080-NT tox | HT1080 IDH1KD tx | KB-V1 cytotox | KB-3-1 cytotox | MCF10A rereplic
COc1ccc2c(c1)C1C=CCC1C(c1cc3c(cc1Br)OCO3)N2 (stereo unspecified) | 9.2µM* | 10µM* | 10µM* | i | ? | 3.7µM*
COC(=O)c1ccc(-n2c(C)cc(C(=O)CSc3ccc(NC(C)=O)cc3)c2C)cc1 | -4% | -4% | -10% | ? | i | ?
Cc1ccc(S(=O)(=O)NC(=O)C2(C)CCN2C(=O)CCc2ccc(Cl)cc2Cl)cc1 (stereo unspecified) | / | 9% | 0% | i | i | /
Cc1ccc(NC(=O)CS(=O)CC(=O)NCCCc2ccccc2)cc1Cl (stereo unspecified) | 7.3µM* | ? | ? | i | i | ?
COc1ccc(CC(N)c2csc(NC(=O)c3cc(C(C)(C)C)oc3C)n2)cc1 (stereo unspecified) | / | 21µM* | 21µM* | i | ? | /
CCCn1nc(NC(=O)c2cccs2)c2cc3cc(OC)ccc3nc21 | 15µM* | 0% | -1% | ? | i | ?
Cc1cc(OCCCCCNCCO)cc(C)c1Cl | ? | ? | 16µM* | i | i | ?
Cc1cccc(SCC(=O)Nc2ccccc2[N+](=O)[O-])c1 | 5% | 9% | -4% | i | i | 5%
CCOC(=O)c1ccccc1NC(=O)C1CC(=O)N(C2CCCCC2)C1 (stereo unspecified) | 4% | 10% | 14% | i | i | -4%
CN(C(=O)c1cccc(NC(=O)Cc2ccc(NC(=O)C3CCN(C(=O)C4CCCCC4)CC3)cc2)c1)C1CCCC1 | -2%[9.22 µM] | 0% | -21% | i | i | -77%
Fc1ccc(Nc2nc(-c3cccc(Cl)c3)c3c(n2)-c2ccccc2OC3)cc1 | / | / | / | i | i | /
Cc1ccc(S(=O)(=O)c2cn(CC(=O)Nc3cccc(C)c3)c3cc4c(cc3c2=O)OCO4)cc1 | / | / | / | i | i | /
N#Cc1ccc(CSc2nnc(Cc3cccs3)n2Cc2ccco2)cc1 | -2% | -15% | -10% | ? | i | -13%
NCCc1nnc(SCc2ccc(Cl)cc2)o1 | / | / | / | ? | i | /
CC1(C)Cc2c(cnn2-c2ccccc2)C(NC(=O)CCN2CCCC2=O)C1 (stereo unspecified) | -1% | 1% | 1% | i | i | -7%
CCN(CC)c1cc(C)c2cc(NC(=O)c3cc(OC)cc(OC)c3)ccc2n1 | / | / | / | i | i | /
CN(Cc1ccccc1)C(=O)CSc1nc2c(c(C(F)(F)F)n1)CCc1ccccc1-2 | -6% | 0% | 1% | ? | 18µM* | 19%
CC(C)(C)c1ccc(CC(=O)N2CCC2(C)C(=O)NCc2cccc3ccccc23)cc1 (stereo unspecified) | / | ? | 16µM* | i | i | /
Cc1cc(C)nc(SCNC(=O)c2ccccc2)n1 | 5.8µM* | 5µM* | 7.1µM* | i | i | ?
COC(=O)c1c(C)oc2ccc(N(C(C)=O)S(=O)(=O)c3ccccc3)cc12 | 1% | -9% | ? | 2.3µM* | 23µM* | 10%
O=C(/C=C/c1ccccc1)CC(O)(c1ccccc1)C(F)(F)C(F)F (stereo unspecified) | 1% | 16µM* | 13µM* | ? | i | -5%
Cc1ccc(N(CC(O)Cn2nc(C)cc2C)S(=O)(=O)c2ccc3ccccc3c2)cc1 (stereo unspecified) | 7% | -9% | -2% | 5.8µM* | i | 4%
CC(NC(=O)c1ccc2nc(CCc3ccccc3)oc2c1)c1ccccc1 (stereo unspecified) | / | / | / | i | i | /
COc1ccc(S(=O)(=O)N2CCN(CC(=O)Nc3ccc(C)c(F)c3)CC2)cc1 | -4% | -1% | -14% | 6.5µM* | i | -2%
COc1ccc(N2CCN(c3ccc(-c4nc(-c5ccccc5)no4)cc3[N+](=O)[O-])CC2)cc1 | / | / | / | i | i | /
SMILES | SW480 rereplic | HT1080-NT tox | HT1080 IDH1KD tx | KB-V1 cytotox | KB-3-1 cytotox | MCF10A rereplic
CC(C)N(C(=O)[C@H]1C[C@H](CC(=O)NCCCN(C)C)C(=O)N2CCc3c([nH]c4ccc(Cl)cc34)[C@]12C)C(C)C | 18µM* | -20% | ? | i | i | ?
COc1ccccc1N1CCN(C(=O)c2cc3c(=O)oc4ccccc4c3s2)CC1 | / | / | / | i | i | /
CC(C(=O)N1CCN(Cc2ccc3c(c2)OCO3)CC1)n1cc([N+](=O)[O-])cn1 (stereo unspecified) | -6% | 11% | 2% | i | i | 0%
CCc1nc2ccc(C(=O)NCCOc3ccc(OC)cc3)cn2c1N(C)CCCc1ccccc1 | / | ? | -4% | i | ? | /
CCOC(=O)N1CCN(Cc2cc(Cl)c3cccnc3c2O)CC1 | 4.6µM* | 5.8µM* | 3.3µM* | i | ? | ?
CC(O)(c1cccnc1)c1nc(-c2ccc3c(c2)OCO3)cs1 (stereo unspecified) | / | 4% | -19% | ? | i | /
O=C(c1cc(C2CCCCN2C(=O)CCCc2ccccc2)on1)N1CCOCC1 (stereo unspecified) | / | 10% | 22% | i | i | /
Cc1ccc(Cl)cc1-n1c(SCC(=O)NCCC2=CCCCC2)nc2n[nH]c(C)c2c1=N | 15% | ? | ? | i | i | ?
COc1ccc(C2=Nn3c(nnc3-c3ccccc3Cl)SC2)cc1OC1CCCC1 | 21µM* | / | / | i | ? | 16µM*
O=C1C(C2=NC(c3ccccn3)C3C(=O)N(c4ccccc4)C(=O)C23)=C(O)c2ccccc21 (stereo unspecified) | -3% | 1% | -14% | i | i | 5%
O=C(O)c1ccc(COc2ccc3ccccc3c2/C=C2/NC(=O)N(Cc3ccc(F)cc3)C2=O)cc1 | ? | ? | ? | i | i | 18µM*
COC(=O)c1c(NC(=O)COc2ncnc3ccccc23)sc(C)c1C | -6% | 0% | 1% | 15µM* | i | -3%
CC(=O)Nc1ccc(S(=O)(=O)NCCC(=O)OC(C)C(=O)NC2(C#N)CCCCC2)cc1 (stereo unspecified) | 5% | 8% | -2% | i | ? | 1%
O=C(NCc1ccc(F)cc1)C1CCN(S(=O)(=O)c2ccc3c(c2)OCCCO3)CC1 | 2% | 8% | -2% | ? | i | 11%
Cc1cc(C(=O)N2CCCC(C)(C(=O)NS(=O)(=O)C3CC3)C2)nn1C(C)(C)C (stereo unspecified) | / | 22% | 25% | i | i | /
COc1cc(NC(=S)NC(=O)C(C)C)ccc1NC(=O)c1cc2ccccc2o1 | ? | 5% | 8% | i | i | 8.2µM*
